p53ts 32C kill = kills p53ts cells at the permissive temperature. Potency, µM (doses to about 46.1 µM), without a hit: top-dose activity change, negative = cytotoxicity, usual class: cytotoxic. AID 924. hit rate 0.93% among 130,000. H1299-p53A138V at 32C, ATP luminescence viability, 24 h;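 also: 0% = DMSO and -100% = full killing by reference compound; nearly all actives have a fitted effect of over 55% in size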
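Viability by ATPlite luminescence after 24 h compound treatment (up to 46 uM) at the permissive 32C. Cells are H1299 carrying p53 A138V. Scale runs from DMSO basal to 100 uM tamoxifen as full kill; AC50 from Hill fits.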
Imprint erasure = induces erasure of genomic imprints in mouse ES cells; Potency, µM (doses to about 60.7 µM), for the others: at the highest dose activity change, positive = activation, hits mostly activators; hit rate 0.02% among 110,000; mouse ES Peg3-LacZ reporter, beta-gal luminescence, 40 h
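Readout: BetaGlo luminescence (5 min, room temp) for LacZ from the normally silent maternal Peg3 allele in female Peg3LacZ-Neo ES cells. Cells 300/well, 40 h, 37C, 5% CO2. Data normalized per plate to negative controls.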
p53ts 39C kill = p53ts cell cytotoxicity, nonpermissive temperature; AID 902; H1299-p53A138V viability at 39C, ATP luminescence, 24 h; Potency, µM (titrated, usually from 46.1 µM), for inactives: at the top dose activity change, negative = cell killing, usual class: cytotoxic; hit rate 1.5% among 130,000; also: % is scaled to controls: 0 for no effect and ±100 for the full control effect; nearly all actives have a fitted effect of over 55% in size
An asterisk follows results filed as active; ? = inconclusive; nt = not tested or not shown; ! = repeats disagree; [ ] = dose if it differs, or a comment. An excerpt weighted towards active compounds, which were near 1.8% of everything screened. Calls follow the shape of the dose curve; as a rule, active = well fitted curve in the direction sought with a large enough effect; inconclusive = small, poorly fitted or top-dose-only effect, or another doubt; inactive = no such curve, though single readings can be large; an effect the other way counts as inactive or inconclusive. Potency is read from the fitted curve at half-maximal effect.

SMILES | p53ts 32C kill | Imprint erasure | p53ts 39C kill
CCOc1ccc(C2CC(=O)c3c([nH]c(C(=O)OCCOc4ccccc4)c3C)C2)cc1 (stereo not drawn) | ? | -22%[10.9 µM] | ?
CC(=O)N1CCC2(CC1)OC(=O)C(C)=C2C(=O)NCc1cccc(Cl)c1 | 3% | -12%[10.9 µM] | 6%
CCC(C)NC(=O)Cn1c(=O)n(Cc2ccc(C(=O)NCc3ccc(C)cc3)cc2)c(=O)c2ccccc21 (stereo not drawn) | ? | 12%[10.9 µM] | 20µM*
Nc1ncnc2c1ncn2[C@H]1O[C@@H](C(=O)O)[C@@H](O)[C@H]1O | -2%[9.22 µM] | -10%[10.9 µM] | 6%[9.22 µM]
Nc1nc2ccc(N3CCOCC3)cc2s1 | 4µM* | -43% | 4µM*
Oc1ccccc1 | nt | 3% | nt
CCCN(CCC)CCNC(=O)C1CCN(c2nc3ccc(CC)cc3s2)CC1 | 13µM* | -12%[10.9 µM] | ?
CC1=C(C(=O)Nc2cccnc2)C(c2cccc(O)c2)n2nc(SCc3ccccc3)nc2N1 (stereo not drawn) | 0% | -7%[10.9 µM] | -2%
Cc1nn2c(=O)cc(COC(=O)c3ccccc3NC(=O)c3cccs3)nc2s1 | 11% | 24%[10.9 µM] | -15%
O=C(O)c1ccc(COc2ccc(CO)cc2Cl)cc1 | -26% | -84% | -19%
O=C(c1ccncc1)N1CCN(C(=O)c2cccc3ccccc23)CC1 | -5% | -3% | 8%
CCOC(=O)C1CCCN(c2ncnc3c2cnn3-c2ccc(C)c(Cl)c2)C1 (stereo not drawn) | 0% | -38%[10.9 µM] | -23%
CC1Cc2cc(S(=O)(=O)NCc3ccccc3Cl)ccc2N1C(=O)C1CCC1 (stereo not drawn) | 2% | nt | nt
Cc1nn(-c2ccccc2Cl)c(Cl)c1/C=N/Nc1cccc(C(=O)O)c1 | 11µM* | nt | 11µM*
COc1cccc(NC(=O)N(Cc2cn(C)c3ccccc23)C2CCCCC2)c1 | -25% | -11%[10.9 µM] | ?
O=c1n(-c2ccccc2)c(=O)n2n1CC[C@H]1/C(=N\OC[C@@H](O)COCc3ccco3)[C@H]3O[C@@H]3[C@@H](O)[C@@H]12 | 7%[9.22 µM] | nt | 1%[9.22 µM]
O=C(CSc1nc2ccsc2c(=O)n1Cc1ccccc1Cl)NCc1ccc(Cl)cc1 | 1% | 10%[10.9 µM] | -5%
Cc1ccc(C(=O)Nc2nc3ccccc3c(=O)s2)cc1 | 13µM* | nt | 16µM*
CCC(Sc1nncn2c1cc1oc(C)cc12)C(=O)Nc1ccc(F)cc1 (stereo not drawn) | -24% | -13%[10.9 µM] | 20µM*
O=C1c2[nH]nc(-c3ccccc3O)c2C(c2ccc(Cl)cc2)N1CCc1ccccc1 (stereo not drawn) | 20µM* | 9%[10.9 µM] | ?
Cc1ccccc1Nc1c(-c2ccc(N3CCOCC3)cc2)nc2ccc(Cl)cn12 | ? | -30%[10.9 µM] | 10µM*
COc1cc(OC)cc(-c2nc3n(n2)C(c2ccccc2F)C(C(=O)Nc2cccnc2)=C(C)N3)c1 (stereo not drawn) | 6% | -11%[10.9 µM] | 8%
Cc1ccc(-c2cn3cccnc3n2)cc1NC(=O)Nc1ccc(F)cc1 | -10% | 4%[10.9 µM] | 33%
COC(=O)c1ccccc1NC(=O)CCC(=O)N1CCOc2ccccc21 | -9% | -10%[10.9 µM] | -15%
CC(C)NC(=S)N/N=C1\CCCCc2ccccc21 | nt | nt | 22%
SMILES | p53ts 32C kill | Imprint erasure | p53ts 39C kill
Cc1cccc(NC(=O)c2sc3nc4c(cc3c2N)CN(C(C)C)CC4)c1 | -13% | -13%[10.9 µM] | -17%
CCCCn1c(CN2CCN(c3cccc(Cl)c3)CC2)nc2c1c(=O)[nH]c(=O)n2C | -5% | -13% | -20%
CC1=C(c2ccc(C)c(C)c2)S(=O)(=O)N(Cc2ccc(C(=O)NCc3cccc(C)c3)cc2)C1=O | 10% | -12%[10.9 µM] | -15%
COc1ccccc1NC(=O)N1CCN(c2nnc(C)c3c(C)n(-c4ccc(Cl)cc4)nc23)CC1 | 2% | -15%[10.9 µM] | -13%
COC(=O)c1ccc2c(=O)n(CCCCCC(=O)NCc3ccc(OC)cc3)c(=O)[nH]c2c1 | 2% | 19%[10.9 µM] | 20%
CCCCCCCCNC(C)C(O)c1ccc(SC(C)C)cc1 (stereo not drawn) | ? | -48% | 20µM*
Cc1ccc(C(=O)Nc2cccc(C(=O)O)c2)cc1S(=O)(=O)N1CCCCC1 | 13µM* | -90% | ?
COc1ccc(-c2nnc(SCC(=O)NCc3ccccc3)nc2-c2ccc(OC)c(OC)c2)cc1OC | 0% | -23%[10.9 µM] | -19%
CCCN1C=CC(=C2C(=O)c3ccccc3C2=O)C=C1 | 0.2µM* | -96% | 0.32µM*
COc1cc(NC(=O)CSc2nnc(C)n3c2cc2oc(C)cc23)cc(OC)c1 | 1% | 16%[10.9 µM] | 6%
C=C(C)C1CC=C(C)C(OC(C)=O)C1 (stereo not drawn) | 4%[1.84 µM] | 1% | 0%
CCN1CCN(Cc2ccc(NC(=O)Nc3ccccc3Cl)cc2)CC1 | 10µM* | -16% | 7.9µM*
COc1cccc(NC(=O)Cn2c(=O)n(CC(=O)NCCc3ccccc3)c(=O)c3sccc32)c1 | -10% | 6%[10.9 µM] | 35%
COC(=O)NC(c1ccc(F)cc1)C(C(C)=O)C(=O)OC (stereo not drawn) | 3%[9.22 µM] | nt | 14%[9.22 µM]
NCCCCCCNS(=O)(=O)c1ccc2c(Cl)cccc2c1 | 17% | -17% | 32µM*
O=C(Nc1ccc(N2CCCC2)c(Cl)c1)c1ccco1 | 10µM* | -29% | 7.9µM*

High-throughput results (PubChem)
